Screening data deposited in PubChem BioAssay by National Center for Advancing Translational Sciences (NCATS).
HEK293 tox: cytotoxic compounds in HEK 293 cells; HEK 293 viability, ATP luminescence (CellTiter-Glo), 48-72 h; Potency, µM (top dose mostly 115 µM), inactives show at the top dose activity change, negative = cytotoxicity, most hits filed as inhibitors; hit rate 6.6% among 94,000; active = well fitted curve in the direction sought with a large enough effect; inconclusive = small, poorly fitted or top-dose-only effect, or another doubt; inactive = no such curve, though single readings can be large; an effect the other way counts as inactive or inconclusive; also: % is scaled to controls: 0 for no effect and ±100 for the full control effect; nearly all actives have a fitted effect of over 60% in size
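HEK 293 cells at 250 cells/well were exposed to compounds by pintool transfer for 48 or 72 hr at 37 degree Celsius, 5% CO2. Viability was read as ATP-coupled luminescence with CellTiter-Glo after 10 min at room temperature.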
Luciferase inh: inhibitors of firefly (Photinus pyralis) luciferase; P08659; Potency, µM (highest dose often 115 µM), actives largely listed as inhibitors; purified P. pyralis luciferase, luminescence, biochemical; hit rate 2.5% among 76,000; active = well fitted curve in the direction sought with a large enough effect; inconclusive = small, poorly fitted or top-dose-only effect, or another doubt; inactive = no such curve, though single readings can be large; an effect the other way counts as inactive or inconclusive; also: % is scaled to controls: 0 for no effect and ±100 for the full control effect; nearly all actives have a fitted effect of over 65% in size
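Inhibitors were tested against purified firefly luciferase in a biochemical, low-substrate format (both substrates at 10uM) and luminescence measured with a CCD imager.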
3T3 cytotox: cytotoxic compounds in NIH 3T3 cells. NIH 3T3 viability, CellTiter-Glo ATP luminescence, 48-72 h. Potency, µM (series often up to 96.7 µM), for inactives: at the top dose activity change, negative = cytotoxicity, usual class: inhibitors. hit rate 4.3% among 94,000. AID 1345082; active = well fitted curve in the direction sought with a large enough effect; inconclusive = small, poorly fitted or top-dose-only effect, or another doubt; inactive = no such curve, though single readings can be large; an effect the other way counts as inactive or inconclusive; also: % is scaled to controls: 0 for no effect and ±100 for the full control effect; nearly all actives have a fitted effect of over 55% in size
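ATP-dependent luminescence (CellTiter-Glo) served as the viability signal for NIH 3T3 cells treated with compound for 48 or 72 hr at 37 °C.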
NPR1 antag: blocks ANP-stimulated signaling of human Npr1 receptor | HEK293 hNpr1 GloSensor cGMP, ANP-stimulated luminescence | P16066 | hit rate 1.6% among 76,000 | Potency, µM (series often up to 46.3 µM), without a hit: at the top dose activity change, negative = inhibition, most hits filed as inhibitors; also: % is scaled to controls: 0 for no effect and ±100 for the full control effect; nearly all actives have a fitted effect of over 60% in size
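Compound pre-incubated 30 min at room temperature on GloSensor-loaded HEK293 cells stably carrying hNpr1 and the pGS-40F cGMP biosensor. Stimulation uses hNppA at 0.1 nM final; luminescence is taken at baseline and 20 min post-agonist.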
Npr1 antag conf: hNpr1 antagonism, confirmation assay; hit rate 76% among 1,400; HEK293 hNpr1 cGMP GloSensor luminescence, ANP-stimulated; Potency, µM (doses to about 57.6 µM), without a hit: at the highest dose activity change, negative = inhibition, most hits filed as inhibitors; AID 1347044; shares compounds with NPR1 antag; also: nearly all actives have a fitted effect of over 70% in size
Npr2 selectivity: hNpr2 antagonism, selectivity versus Npr1; shares compounds with NPR1 antag; HEK293 hNpr2 GloSensor cGMP luminescence, CNP-stimulated; Potency, µM (doses to about 57.6 µM), for inactives: at the top dose activity change, negative = inhibition, most hits filed as inhibitors; hit rate 67% among 1,400; also: nearly all actives have a fitted effect of over 70% in size
FLuc counter: counter-screen for Npr1 antagonists: firefly luciferase inhibitors; shares compounds with NPR1 antag; purified FLuc enzyme, luminescence, Km substrate; Potency, µM (series often up to 57.6 µM), for the others: at the highest dose activity change, negative = inhibition, usual class: inhibitors; hit rate 0.7% among 1,400; AID 1347047; active = well fitted curve in the direction sought with a large enough effect; inconclusive = small, poorly fitted or top-dose-only effect, or another doubt; inactive = no such curve, though single readings can be large; an effect the other way counts as inactive or inconclusive; also: 0% is about no effect
GloSensor cGMP: counter-screen for Npr1 antagonists: GloSensor control cell line. hit rate 69% among 1,400. Potency, µM (series often up to 57.6 µM), without a hit: at the highest dose activity change, negative = inhibition, actives largely listed as inhibitors. shares compounds with NPR1 antag. HEK293 GloSensor cGMP, SNP-stimulated, luminescence; also: % is scaled to controls: 0 for no effect and ±100 for the full control effect; nearly all actives have a fitted effect of over 70% in size
* marks the source's active call; other numbers are inactive results; i = inactive; ? = inconclusive; . = no result shown; [ ] = dose if it differs, or a comment. This is a sample that favours compounds with a hit; in the whole collection about 11% have one here. Unless noted, calls follow the shape of the full dose curve. Potency is read from the fitted curve at half-maximal effect.

SMILES	HEK293 tox	Luciferase inh	3T3 cytotox	NPR1 antag	Npr1 antag conf	Npr2 selectivity	FLuc counter	GloSensor cGMP
O=C1CC(c2ccccc2)N(C(=O)CNS(=O)(=O)c2ccc3c(c2)CCC3)CCCCCCN1 (stereo not given)	?	i	?	-10.1%	.	.	.	.
COc1ccc(-c2cc(C(=O)NCc3ccnc(N)c3)c3c(c2)ncn3C)cc1	?	i	?	-7.6%[70.6 µM]	.	.	.	.
O=C(Nc1ccc(Cl)cc1)c1nc2c(o1)CCN(Cc1ccncc1)CC2	?	i	?	1.26µM*	3.53µM*	3.53µM*	-22.2%[86.2 µM]	3.53µM*
c1cnn(-c2ccc(-c3n[nH]c(C4CCOCC4)n3)cc2)c1	1.5%	?	i	11.1%	.	.	.	.
O=C(c1ccco1)N1CCCn2cc(-c3ccc4c(c3)OCO4)nc21	?	i	i	5.3%	.	.	.	.
COc1ccc(CN2CCOc3nc(-c4cccc(C(F)(F)F)c4)ncc3C2=O)cc1	?	i	?	31.6µM*	35.3µM*	35.3µM*	-6.4%[86.2 µM]	39.6µM*
CC1=C(C(=O)OC(C)C)C(c2ccccc2F)N2C(CC(=O)N3CCCC3)=CSC2=N1 (stereo not given)	-26.2%	i	-3.9%	?	?	?	0.9%	?
Cc1nn2c(c1-c1ccnn1C(C)C)N(Cc1ccc(C(=O)O)s1)CCC2	?	i	12.6µM*	15.8µM*	11.1µM*	11.1µM*	-0.2%[86.2 µM]	14µM*
O=C1OCC2=C1C(c1ccc(Cl)cc1)NC(=O)N2CC(=O)N1CCC(Cc2ccccc2)CC1 (stereo not given)	28.2µM*	i	?	12.6µM*	19.3µM*	24.3µM*	-1.2%	19.3µM*
CCOc1cccc(CNC(=O)[C@H]2CCC[C@H]2NC(=O)c2ccc(OC)cc2)c1	-2.8%	i	-11.4%	4.4%	.	.	.	.
O=C(CN1C(=O)NC(c2ccccc2Cl)C2=C1COC2=O)Nc1cccc(F)c1 (stereo not given)	?	?	-28.2%	-17.3%	.	.	.	.
C[S+](=O)([O-])CCn1ncc2cc(OCC3CCN(C(=O)OC4CCCC4)CC3)ccc21	?	i	?	10µM*	10.9µM*	10.9µM*	-18.5%	9.68µM*
Cc1nnc2ccc(N3CCC(NC(=O)NC4CCCC4)C3)nn12 (stereo not given)	-10.1%[172 µM]	.	-3.5%[138 µM]	.	.	.	.	.
Cc1oc(-c2ccccc2)nc1CN1CCCC(C(=O)NCCc2noc(-c3ccccc3)n2)C1 (stereo not given)	?	i	?	12.6µM*	?	?	4.9%	?
CCC1=C(C(=O)OC)C(c2ccccc2F)N2C(CC(=O)N3CCCC3)=CSC2=N1 (stereo not given)	-16.9%	i	-25.8%	?	-29.3%	?	2.8%	?
CC(C)NC(=O)c1cc(C(C)(C)C)c2cccn2n1	-11.0%[172 µM]	.	-5.6%[138 µM]	.	.	.	.	.
c1ccc(CCc2noc(-c3ccc(NCCN4CCCC4)nc3)n2)cc1	?	?	?	-25.0%	.	.	.	.
O=C(c1ccc(F)cc1)N1CCC2(CC1)CC(c1cccc(C(F)(F)F)c1)=NO2	?	i	?	-24.2%	.	.	.	.
Fc1ccc(-c2cnc3n2C[C@H](CNCc2ccccc2Cl)OC3)cc1	79.4µM*	i	?	25.1µM*	39.6µM*	39.6µM*	-18.9%[86.2 µM]	39.6µM*
COc1ccc(Cl)cc1C(=O)N1CCN(C(=O)c2nnn3c2COC(c2ccccc2)C3)CC1 (stereo not given)	?	i	?	?	?	?	2.4%	-24.7%
